The nature of test [1]: probe aShh binding to arrayed compounds – biochemical, biotinylated probe, 635/667 nm fluorescence, primary screen (AID 1114).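 Also: probe is biotin-labelled aShh protein from a stem cell growth factor screen; measures binding of labelled protein to compounds printed on the slide; score merges feature fluorescence at 667 nm with signal-to-noise.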 The note with it: small-molecule microarray, higher = more signal.
Test [2] is described as follows: probe aNog binding to arrayed compounds – biochemical, biotinylated probe, 635/667 nm fluorescence, primary screen (AID 1115).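 Also: probe is biotinylated aNog protein used at 0.15 µg/mL for 1 h at 4 C; z-score combines 667 nm fluorescence of each spot with its signal to noise.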 The note with it: small-molecule microarray, higher = more signal.
The target of test [3] is Torsin-1A-interacting protein 1 (Homo sapiens) (UniProt Q5JTV8). Kind of test: compound microarray binding of lysate hLAP1 – cell lysate, small-molecule microarray, COS7 lysate, 635/667 nm fluorescence, primary screen (AID 1116). The note with it: 635 nm fluorescence, higher = more signal.
Torsin-1A-interacting protein 1 (Homo sapiens), sequence (Q5JTV8 whole entry, looked up): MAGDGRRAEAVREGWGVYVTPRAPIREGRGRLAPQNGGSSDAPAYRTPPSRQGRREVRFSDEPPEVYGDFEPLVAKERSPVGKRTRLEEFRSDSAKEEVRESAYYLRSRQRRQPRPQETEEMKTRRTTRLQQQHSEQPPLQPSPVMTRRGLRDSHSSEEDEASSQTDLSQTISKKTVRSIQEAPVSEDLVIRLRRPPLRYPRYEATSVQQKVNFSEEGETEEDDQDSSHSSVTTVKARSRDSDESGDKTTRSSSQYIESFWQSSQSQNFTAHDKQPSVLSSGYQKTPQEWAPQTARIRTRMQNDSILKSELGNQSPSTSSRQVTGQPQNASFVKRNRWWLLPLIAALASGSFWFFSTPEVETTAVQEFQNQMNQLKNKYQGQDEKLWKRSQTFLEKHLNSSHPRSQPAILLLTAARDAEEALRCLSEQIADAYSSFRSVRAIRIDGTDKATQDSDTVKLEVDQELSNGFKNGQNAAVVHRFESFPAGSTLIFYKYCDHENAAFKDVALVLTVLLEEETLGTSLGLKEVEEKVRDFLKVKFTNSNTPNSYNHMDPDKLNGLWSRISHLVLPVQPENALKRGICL
Another test has as its target Albumin (Bos taurus) (UniProt P02769). The test is described as follows: compounds binding labelled BSA control protein – biochemical, small-molecule microarray, Alexa647 label, 635/667 nm fluorescence, artefact control for SMM control protein annotation, profiling panel (AID 1118).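 Also: score merges 667 nm emission intensity and signal-to-noise per printed compound spot.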 The note with it: BSA-A647 binding, fluorescence 635 nm, higher = more signal.
Test [4] in a line: probe aXIP binding to arrayed compounds – biochemical, NeuroSMM set, 635/667 nm fluorescence, primary screen (AID 1119).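 Also: probe is the protein aXip251-270 applied at 1 µg/mL to compound-printed slides; binding of probe to printed compounds measured as 667 nm fluorescence plus signal to noise.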 The note with it: small-molecule microarray, higher = more signal, called active from +8 up or from −8 down.
A short description of test [5]: probe aNOTCH3 binding on compound microarray – biochemical, small-molecule microarray, 635/667 nm fluorescence, primary screen (AID 1120).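 Also: probe is a biotin-tagged antibody raised against NOTCH3 rather than NOTCH3 protein; score merges spot fluorescence near 667 nm with spot signal to noise.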 The note with it: higher = more signal.
The nature of test [6]: probe aNOTCH2 binding on compound microarray – biochemical, small-molecule microarray, 635/667 nm fluorescence, primary screen (AID 1121).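 Also: score merges feature fluorescence read at 667 nm with its signal to noise.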 The note with it: higher = more signal.
In test [7] the target is Carbonic anhydrase 2 (Homo sapiens) (UniProt P00918). The test is described as follows: compounds binding carbonic anhydrase 2 – biochemical, small-molecule microarray, Alexa647-labelled CAII, profiling panel (AID 1122). The note with it: CAII-A647 binding fluorescence, higher = more signal.
Test [8] in a line: COS7 lysate on small-molecule microarray, probe aHis, 635 nm (AID 1123).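 Also: z-score combines 667nm fluorescence intensity with signal-to-noise per printed compound spot.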 The note with it: COS7 cell lysate, fluorescence, higher = more signal.
The nature of test [9]: probe aLAP1 signal on lysate-treated microarray – cell lysate, small-molecule microarray, COS7 lysate, primary screen (AID 1124).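 Also: lysate comes from COS7 cells expressing LAP1 and is applied at 0.3 µg/mL; score merges spot fluorescence near 667 nm with signal-to-noise over triplicate slides.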 The note with it: probe aLAP1, fluorescence, higher = more signal.
The test system of another test is Sam68 (KHDRBS1). Kind of test: compounds binding KHDRBS1 protein – biochemical, small-molecule microarray, 635 nm fluorescence, primary screen (AID 1125).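 Also: score merges 667 nm channel intensity with signal to noise over triplicate slides.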 The note with it: higher = more signal.
The subject of test [10] is Chordin-like protein 2 (CHRDL2). Kind of test: compounds binding chordin-like 2 – biochemical, small-molecule microarray, 635 nm fluorescence, primary screen (AID 1126).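 Also: printed compound slides probed with Chrdl2 protein at 4 µg/mL for 1 h at 4 C; score merges 667 nm emission intensity with signal to noise over three replicate slides.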 The note with it: fluorescence 635 nm, higher = more signal.
Test [11] deals with Concanavalin-A (Canavalia ensiformis) (UniProt P02866). Kind of test: compounds binding concanavalin A lectin – biochemical, small-molecule microarray, Alexa647 label, 635 nm, artefact control for SMM control protein annotation, primary screen (AID 1127).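 Also: z combines 667 nm emission intensity with signal-to-noise across three replicate slides.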 The note with it: ConA-A647 binding fluorescence, higher = more signal.
Concanavalin-A (Canavalia ensiformis), sequence (P02866 whole entry, looked up): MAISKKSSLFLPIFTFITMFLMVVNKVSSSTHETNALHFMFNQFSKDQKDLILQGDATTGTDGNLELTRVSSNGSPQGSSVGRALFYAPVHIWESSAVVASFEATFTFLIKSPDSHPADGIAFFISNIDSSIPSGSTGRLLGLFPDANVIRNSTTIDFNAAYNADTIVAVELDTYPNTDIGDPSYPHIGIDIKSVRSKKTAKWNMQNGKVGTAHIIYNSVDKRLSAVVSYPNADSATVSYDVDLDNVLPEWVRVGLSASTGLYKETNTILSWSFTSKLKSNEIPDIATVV
A short description of test [12]: compounds binding Alexa647 anti-His antibody – biochemical, small-molecule microarray, 635 nm fluorescence, artefact control for SMM control protein annotation, primary screen (AID 1128).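 Also: score merges feature fluorescence with signal-to-noise for each printed compound spot.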 The note with it: higher = more signal.
For test [13], the system named is Human papillomavirus type 1a E7 protein (residues 1-88). Kind of test: HPV1a E7 small-molecule binders, primary screen, biochemical, small-molecule microarray, residues 1-88, 635 nm (AID 1129). The note with it: small-molecule microarray binding, fluorescence 635 nm; higher = more signal.
For test [14], the target named is Focal adhesion kinase 1 (Homo sapiens) (UniProt Q05397). Kind of test: PTK2 protein binding on printed compound slides – biochemical, small-molecule microarray, 635/667 nm fluorescence, BSA, DTT, primary screen (AID 1130).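 Also: composite of spot emission at 667 nm and signal to noise over triplicate slides.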 The note with it: 635 nm fluorescence, higher = more signal.
Focal adhesion kinase 1 (Homo sapiens), sequence (Q05397 whole entry, looked up): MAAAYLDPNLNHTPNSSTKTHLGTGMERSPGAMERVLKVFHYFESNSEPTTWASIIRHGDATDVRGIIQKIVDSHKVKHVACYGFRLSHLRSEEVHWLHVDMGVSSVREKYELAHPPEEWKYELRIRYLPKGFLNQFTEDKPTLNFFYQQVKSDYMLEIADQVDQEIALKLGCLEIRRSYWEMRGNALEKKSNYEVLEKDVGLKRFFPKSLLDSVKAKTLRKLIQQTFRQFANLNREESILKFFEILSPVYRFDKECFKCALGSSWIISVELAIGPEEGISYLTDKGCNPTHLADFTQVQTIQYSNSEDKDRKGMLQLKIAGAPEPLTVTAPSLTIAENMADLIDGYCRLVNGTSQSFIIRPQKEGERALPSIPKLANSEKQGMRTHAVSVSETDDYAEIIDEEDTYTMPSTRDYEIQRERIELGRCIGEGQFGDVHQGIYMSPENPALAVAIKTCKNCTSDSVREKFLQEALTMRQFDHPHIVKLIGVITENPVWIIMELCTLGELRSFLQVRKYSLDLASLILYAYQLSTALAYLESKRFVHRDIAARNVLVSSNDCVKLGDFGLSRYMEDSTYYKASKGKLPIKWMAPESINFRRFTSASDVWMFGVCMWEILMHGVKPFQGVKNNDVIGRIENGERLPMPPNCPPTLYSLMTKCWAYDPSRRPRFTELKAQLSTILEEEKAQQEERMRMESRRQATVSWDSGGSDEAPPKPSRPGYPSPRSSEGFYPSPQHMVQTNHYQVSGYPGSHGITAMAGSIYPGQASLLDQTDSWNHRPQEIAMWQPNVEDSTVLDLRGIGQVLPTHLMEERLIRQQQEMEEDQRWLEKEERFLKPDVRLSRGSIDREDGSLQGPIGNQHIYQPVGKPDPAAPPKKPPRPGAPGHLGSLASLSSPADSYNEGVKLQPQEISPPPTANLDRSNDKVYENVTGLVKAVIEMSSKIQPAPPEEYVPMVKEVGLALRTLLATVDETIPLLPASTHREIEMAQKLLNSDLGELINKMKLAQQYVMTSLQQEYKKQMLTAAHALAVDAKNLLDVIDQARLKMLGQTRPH
For test [15], the system named is Fibrinogen (Alexa647-labelled). The test is described as follows: Alexa647-fibrinogen binding to printed small molecules – biochemical, small-molecule microarray, 635/667 nm fluorescence, artefact control for SMM control-protein annotation, profiling panel (AID 1131).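 Also: z-score merges 667 nm fluorescence with per-spot signal-to-noise over triplicate slides.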 The note with it: fibrinogen-A647 binding fluorescence, higher = more signal.
Test [16] concerns the target Follistatin (Homo sapiens) (UniProt P19883). The test is described as follows: FST protein binding to printed compounds – biochemical, small-molecule microarray, 635/667 nm fluorescence, primary screen (AID 1132). The note with it: 635 nm fluorescence, higher = more signal.
In test [17] the target is Fibroblast growth factor 2 (Homo sapiens) (UniProt P09038). Kind of test: basic fibroblast growth factor binding to printed compounds – biochemical, small-molecule microarray, 635/667 nm fluorescence, primary screen (AID 1133). The note with it: FGF2, fluorescence 635/667, higher = more signal.
Fibroblast growth factor 2 (Homo sapiens), sequence (P09038 whole entry, looked up): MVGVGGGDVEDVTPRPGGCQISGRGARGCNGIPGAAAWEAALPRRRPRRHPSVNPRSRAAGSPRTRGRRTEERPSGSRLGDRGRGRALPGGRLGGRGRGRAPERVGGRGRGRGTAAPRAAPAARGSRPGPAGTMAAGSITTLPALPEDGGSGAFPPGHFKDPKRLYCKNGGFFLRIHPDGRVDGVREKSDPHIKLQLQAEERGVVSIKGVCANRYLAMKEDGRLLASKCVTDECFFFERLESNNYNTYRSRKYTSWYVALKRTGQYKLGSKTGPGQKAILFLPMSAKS
Test [18] in a line: JC-1 mitochondrial potential readout, lung cancer cells – cell-based, A549, JC-1 fluorescence, basal, 24 h, 100 nL, profiling panel (AID 1138).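 Also: A549 lung adenocarcinoma cells under basal conditions with no added stimulus; test concentration not given here.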 The note with it: higher = more signal.

SMILES strings stand for the structures. Calls of active or inactive are those of the source.

Follistatin (Homo sapiens), sequence (P19883 whole entry, looked up): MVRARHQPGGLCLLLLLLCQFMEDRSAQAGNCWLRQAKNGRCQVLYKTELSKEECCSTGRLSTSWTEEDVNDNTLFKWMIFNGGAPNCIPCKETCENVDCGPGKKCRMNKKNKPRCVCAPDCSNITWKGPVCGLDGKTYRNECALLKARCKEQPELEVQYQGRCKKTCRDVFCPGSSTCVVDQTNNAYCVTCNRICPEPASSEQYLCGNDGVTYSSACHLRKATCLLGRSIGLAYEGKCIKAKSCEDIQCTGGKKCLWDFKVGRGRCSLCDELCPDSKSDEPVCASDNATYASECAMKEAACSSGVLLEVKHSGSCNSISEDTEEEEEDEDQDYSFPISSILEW
Albumin (Bos taurus), sequence (P02769 whole entry, looked up): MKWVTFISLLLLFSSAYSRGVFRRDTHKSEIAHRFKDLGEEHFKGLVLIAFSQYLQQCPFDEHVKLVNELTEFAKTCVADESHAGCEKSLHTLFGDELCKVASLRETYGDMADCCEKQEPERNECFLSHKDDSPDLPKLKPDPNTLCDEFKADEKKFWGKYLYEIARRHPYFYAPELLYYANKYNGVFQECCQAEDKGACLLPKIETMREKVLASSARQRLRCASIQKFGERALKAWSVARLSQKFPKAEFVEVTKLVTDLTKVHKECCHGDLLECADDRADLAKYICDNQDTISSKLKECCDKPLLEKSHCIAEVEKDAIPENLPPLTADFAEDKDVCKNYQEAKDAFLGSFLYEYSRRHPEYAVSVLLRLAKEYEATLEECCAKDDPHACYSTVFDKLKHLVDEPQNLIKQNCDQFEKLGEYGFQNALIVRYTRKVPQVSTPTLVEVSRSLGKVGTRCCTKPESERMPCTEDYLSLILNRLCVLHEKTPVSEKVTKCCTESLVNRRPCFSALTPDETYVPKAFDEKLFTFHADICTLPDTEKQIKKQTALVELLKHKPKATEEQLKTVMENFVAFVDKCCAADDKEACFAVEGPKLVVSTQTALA

With `CCOC(=O)C[C@H]1[C@H](OC(=O)c2cc3ccccc3oc2=O)[C@@H](NC(=O)c2ccccc2)c2cc(OCCCO)ccc2N1C(=O)Cc1ccc(OC)cc1`, the composite z-score was -0.138 in test [1]; 0.23 in [2]; 0.44 in [3]; -0.0029 with Albumin (Bos taurus); 0.0488 in [5]; -0.0578 in test [6]. In addition, the composite z-score amounted to 0.467 in test [7]; 0.257 in test [8]; 0.324 in test [9]; 0.382 in the test on Sam68 (KHDRBS1); 0.357 in [10]; 0.773 in test [11]. For the same molecule, the composite z-score in test [12] was -0.657; in test [13], 0.345; in [14], 0.5; in test [15], 0.465; in test [16], 0.856; in [17], 0.948. Further, the composite Z-score in [4] was -0.0478 (inactive). For the same molecule, in test [18], the z-score is -0.42.

For the molecule `COc1ccc([Si](C)(C)[C@H]2[C@H](CC(=O)N3Cc4ccccc4C[C@H]3CO)O[C@@]3(C(=O)N(Cc4cccc(N5C(=O)COc6ccccc65)c4)c4ccccc43)[C@@H]2C)cc1`, the composite z-score in [1] is 0.0637; in test [2], -0.0118; in test [3], 0.7; with Albumin (Bos taurus), -0.534; in test [5], 0.0297; in test [6], -0.102. Moreover, the composite z-score in [7] is 0.635; in test [8] it was 1.97; in test [9], -0.245; in the test on Sam68 (KHDRBS1), 1.02; in test [10], 1.38; in test [11] it was 1.16. For the same molecule, the composite z-score was 1.57 in [12]; 0.671 in test [13]; 0.81 in test [14]; 0.585 in [15]; 1.17 in test [16]; 1.6 in test [17]. The composite Z-score in test [4] is 0.373 (inactive). For the same molecule, in test [18], the z-score turned out to be 0.388.

Consider `CC(C)[C@@H](C(=O)O)n1cc(-c2ccccn2)nn1`, for which the composite z-score in test [1] is 0.0039; in test [2], -0.195; in [3] it was 0.539; with Albumin (Bos taurus) it was 0.69; in test [5], -0.146; in test [6], 0.0571. Further, the composite z-score in [7] is 0.525; in [8], 0.708; in test [9], 0.242; in the test on Sam68 (KHDRBS1), 0.522; in test [10], -0.119; in test [11] it was 0.556. The composite z-score is 2.19 in test [12]; 1.08 in test [13]; 0.113 in test [14]; 0.811 in [15]; -0.0164 in test [16]; 0.712 in test [17]. In addition, the composite Z-score in test [4] is 0.516 (inactive). In [18], this molecule returned a z-score of 1.88.

With `CC(C)C(CO)N1C(=O)[C@@H]2C3C(=O)OCCC/C=C\[C@H]3OC23C=CCN(C(C)C)C(=O)[C@@H]13` (stereo not given in full), the composite z-score in [1] is -0.0035; in test [2], 0.0599; in test [3] it was 1.69; with Albumin (Bos taurus), -1.36; in test [5], -0.214; in test [6] it was -0.168. Besides, the composite z-score in test [7] was 0.865; in [8], 1.37; in test [9] it was 1.95; with Sam68 (KHDRBS1), 0.879; in [10] it was -1.5; in test [11] it was -0.341. The composite z-score was -1.74 in test [12]; -0.809 in test [13]; 0.0086 in [14]; -0.935 in test [15]; -1.05 in test [16]; -0.993 in [17]. For the same molecule, the composite Z-score in test [4] is 1.77 (inactive). This molecule also had a z-score in test [18] of 0.743.

In the case of `CCCC[C@@H](O)C1=C(C)C[C@H]2C(=O)N(C)C(=O)[C@H]2[C@H]1CO`, the composite z-score in [1] was 0.0141; in test [2], 0.185; in [3], 0.0605; with Albumin (Bos taurus), 0.799; in test [5], -0.132; in [6], -0.112. In addition, the composite z-score in test [7] is 0.804; in [8], 0.48; in test [9] it was -0.198; with Sam68 (KHDRBS1), 0.705; in [10] it was -0.0576; in [11] it was 0.0354. The composite z-score in test [12] was 0.33; in [13], -0.196; in test [14], 0.116; in [15], 0.173; in [16], 0.186; in test [17], 0.41. The composite Z-score in test [4] is 0.475 (inactive). Moreover, the z-score in test [18] was determined as 1.52.

Take `C=C(COC)C(=O)CC[C@H](OC(=O)c1ccccc1-c1ccccc1C(=O)O)c1ccccc1OCCO`: the composite z-score was 0.267 in test [1]; 0.0707 in test [2]; 0.423 in test [3]; -0.714 with Albumin (Bos taurus); -0.0881 in test [5]; -0.126 in [6]. Also, the composite z-score is 0.59 in [7]; 0.125 in test [8]; 0.283 in test [9]; 0.452 in the test with Sam68 (KHDRBS1); -0.0006 in test [10]; 0.7 in test [11]. The composite z-score in [12] was -0.307; in test [13] it was 0.536; in test [14], -0.203; in [15], -0.591; in test [16], 0.905; in test [17] it was 0.855. Moreover, in test [4], the composite Z-score was 1.42 (inactive). Further, the z-score in test [18] worked out at 0.904.

With `COC(=O)C1=CC(CCCO)=CC(C2CC2)N(Cc2cc3c(cc2Br)OCO3)C=C1C(=O)OC` (stereo not given), the composite z-score in test [1] is 0.0141; in [2], 0.842; in test [3] it was 3.07; with Albumin (Bos taurus), 1.01; in [5] it was 0.102; in [6], 0.0247. Besides, the composite z-score is 0.92 in test [7]; 2.44 in test [8]; 1.65 in [9]; 1.3 in the test with Sam68 (KHDRBS1); -0.547 in test [10]; 1.07 in test [11]. For the same molecule, the composite z-score is 2.68 in test [12]; 0.86 in [13]; 0.149 in [14]; 0.931 in test [15]; -0.107 in [16]; -0.3 in [17]. Further, in test [4], the composite Z-score is 0.305 (inactive). In test [18], this molecule showed a z-score of 1.27.

Regarding `Cc1ccc(N2C(=O)c3ccccc3[C@](C)(C(=O)NC3CC3)[C@@H]2c2ccc(CO)cc2)nc1`, the composite z-score in test [1] was -0.341; in [2] it was 0.0265; in test [3] it was 1.26; in the test with Albumin (Bos taurus), -0.0191; in test [5] it was -0.132; in test [6], -0.0698. Moreover, the composite z-score in test [7] is 0.78; in test [8] it was 0.529; in test [9], 1.18; with Sam68 (KHDRBS1), -0.501; in [10], 0.407; in test [11], -0.816. The composite z-score is -0.373 in test [12]; -0.644 in test [13]; -0.0892 in test [14]; -0.777 in [15]; 1.22 in test [16]; 0.373 in test [17]. Also, the composite Z-score in [4] is 0.186 (inactive). In test [18], this molecule gave a z-score of 1.13.

(Values after PubChem BioAssay.)
